# Experimental data reported in article PMC12864922, “TDP-43 directly inhibits mRNA accumulation in neurites through modulation of mRNA stability”.
# Whole data set: some 9,900 sequences, median “r (bound/input frequency ratio)” near 0.7, cut for the highest 2% near 6.5. The sample holds the highest values, similar sequences and a random draw of the others, so the mix is not that of the screen.
# B1: ENSMUSG00000061578.1085|Ksr2|91:95 (ssRNA)
# RNA: GGGAGUUCUACAGUCCGACGAUCGCUUCGAUAUCCGCAUGCUAGAUUCUAUCCAGUGGCCAGCAAUACCCAAAAGCAGCCAACCAUGAAAAUAGAGGUUUGUAAUGUACAGAAGGCUGGGGGAGCUUUCAGGGCACACGCCAGUUAUGUACAGAUGUGAAGCUGAGGUCUGAAGGAAAUGGAGGAAGUAGGAAGAUCAGACUGGUUGAAUUAGAAGUCUGUCACUCUAGGUGCUAAGUGACCUUGGACCCAGUCAGUUCUUGGAUUUCUGUUGUAGCCCAGGCUAGCCUCGAACCCUUGAUCCCUCUUGCGGUCGCACUAGUGUGGAAUUCUCGGGUGUCAAGG
# B2: ENSMUSG00000058297.29|Spock2 (ssRNA)
# RNA: GGGAGUUCUACAGUCCGACGAUCGCUUCGAUAUCCGCAUGCUACAACAGCAGGCAACUUAGCAAAUGGAUCCGGAAGUCAGUGCGGAGGACCCUGGCUCCAGUGGGGGAGGACUGGGGAGUGUGGCUUGUGUGUAUGUGUGAUAUGAGAUGUGUGUGUAUGAUGUGAGAUGUGAGUGUGUGAUGUGAGAUGUGUGUAUGUGAGAUGUGUGUGUGUGUGUGUGUGUGUGUGAUGUGAGUCACCCAAAGGUCCCUAUGUUAUUGAUUUUCAAAUGCACACUUUCACACACAAGGAUACACUAACACUCUUGCGGUCGCACUAGUGUGGAAUUCUCGGGUGUCAAGG
# B3: ENSMUSG00000058297.27|Spock2 (ssRNA)
# RNA: GGGAGUUCUACAGUCCGACGAUCGCUUCGAUAUCCGCAUGCUAAAGAGACCUGGACAACAGCAGGCAACUUAGCAAAUGGAUCCGGAAGUCAGUGCGGAGGACCCUGGCUCCAGUGGGGGAGGACUGGGGAGUGUGGCUUGUGUGUAUGUGUGAUAUGAGAUGUGUGUGUAUGAUGUGAGAUGUGAGUGUGUGAUGUGAGAUGUGUGUAUGUGAGAUGUGUGUGUGUGUGUGUGUGUGUGUGAUGUGAGUCACCCAAAGGUCCCUAUGUUAUUGAUUUUCAAAUGCACACUUUCACACACAAGCUCUUGCGGUCGCACUAGUGUGGAAUUCUCGGGUGUCAAGG
# B4: ENSMUSG00000058297.28|Spock2 (ssRNA)
# RNA: GGGAGUUCUACAGUCCGACGAUCGCUUCGAUAUCCGCAUGCUACCUGGACAACAGCAGGCAACUUAGCAAAUGGAUCCGGAAGUCAGUGCGGAGGACCCUGGCUCCAGUGGGGGAGGACUGGGGAGUGUGGCUUGUGUGUAUGUGUGAUAUGAGAUGUGUGUGUAUGAUGUGAGAUGUGAGUGUGUGAUGUGAGAUGUGUGUAUGUGAGAUGUGUGUGUGUGUGUGUGUGUGUGUGAUGUGAGUCACCCAAAGGUCCCUAUGUUAUUGAUUUUCAAAUGCACACUUUCACACACAAGGAUACACUCUUGCGGUCGCACUAGUGUGGAAUUCUCGGGUGUCAAGG
# B5: ENSMUSG00000058297.28|Spock2|83:87;91:104;113:124;138:144;153:162;168:193 (ssRNA)
# RNA: GGGAGUUCUACAGUCCGACGAUCGCUUCGAUAUCCGCAUGCUACCUGGACAACAGCAGGCAACUUAGCAAAUGGAUCCGGAAGUCAGUGCGGAGGACCCUGGCUCCAGUGGGGGAGGACUGGGGACACACGCUACACACAUACACACAUAUGAGAACACACACAUACAUGUGAGAUGUGACACACACAUGUGAGAACACACAUACUGAGAACACACACACACACACACACACACACAUGUGAGUCACCCAAAGGUCCCUAUGUUAUUGAUUUUCAAAUGCACACUUUCACACACAAGGAUACACUCUUGCGGUCGCACUAGUGUGGAAUUCUCGGGUGUCAAGG
# B6: ENSMUSG00000031028.414|Tub|94:98;228:232;234:246;252:260 (ssRNA)
# RNA: GGGAGUUCUACAGUCCGACGAUCGCUUCGAUAUCCGCAUGCUAUUCUUUUUGGUCCUUGGCUGGGUAGCAAAUUGGUGAGAAGAGCAGCCUAGUCUGUAAGAGUGCAGGGCAGCUGGAACCUUAGGCAGCUCCUCUCAUACCUACCGGCUCCACACCCUAACACUCUCCACCCUCUGCUCCAAACCAGUUCUUCUGCAGAGUGGUGAUGUUAGCUUCCCCAGCUCCUCUCCAAGUCUAGCUUUUUCUGUCCUUCUGGCUCCAAGGUGCUCACACACACACACACACACACUGUCACACACACACUCUUGCGGUCGCACUAGUGUGGAAUUCUCGGGUGUCAAGG
# B7: ENSMUSG00000031028.183|Tub (ssRNA)
# RNA: GGGAGUUCUACAGUCCGACGAUCGCUUCGAUAUCCGCAUGCUAAGGGCACAUGUCUCUUGGUUACCUCACUGGUUAAUGGCAGAGUUGAGAACCUCAAAUUCUUUUGUUCCUACUGUUGCCCAGAAACUAGACUCUCUGACCUGCUAGGGUCUAUUCUGCAUGUCCUUUCUCUUCCCAGUUCCAGAGAUGAAACCCCUCCGAGUUAAUGUAUAAGGUUGGAAACCUUUCAGUAGGGAAUCAGGCAGUUCCCUGUUGAAAGUUGUCUGAGUUUUUGCACACCAUUCUGAUCUGAUGUGGCCUGUCUCUUGCGGUCGCACUAGUGUGGAAUUCUCGGGUGUCAAGG
# B8: ENSMUSG00000028439.343|Fam219a (ssRNA)
# RNA: GGGAGUUCUACAGUCCGACGAUCGCUUCGAUAUCCGCAUGCUACCAGUUCGCAUCCCCACCACUCAUCAUCUGGGCCCCAACGCUAGAACUCCCCCCACCGCAUCCCCACUGGGCUCUUUGACUCACCCUUCUAGAACAUGGGUGCCUCCUCUCUUUAGACUGCUGCCUUUGCCUCUGACUUCCUGUGGGAUUGAGAGCCAAGGGCCAGUGCCCUUGUGAGCGCACUAGUUCCGAAGCAGGCAAGGGCAUUAGGUGGUAUAUACAUAGCGGGUAGGGGUAGGAAGCUGGCAGCCUGCAGCUUCCUCUUGCGGUCGCACUAGUGUGGAAUUCUCGGGUGUCAAGG
# Biological target: TDP-43 (Homo sapiens, UniProt Q13148 1-414)
# Sequence (Q13148 whole entry): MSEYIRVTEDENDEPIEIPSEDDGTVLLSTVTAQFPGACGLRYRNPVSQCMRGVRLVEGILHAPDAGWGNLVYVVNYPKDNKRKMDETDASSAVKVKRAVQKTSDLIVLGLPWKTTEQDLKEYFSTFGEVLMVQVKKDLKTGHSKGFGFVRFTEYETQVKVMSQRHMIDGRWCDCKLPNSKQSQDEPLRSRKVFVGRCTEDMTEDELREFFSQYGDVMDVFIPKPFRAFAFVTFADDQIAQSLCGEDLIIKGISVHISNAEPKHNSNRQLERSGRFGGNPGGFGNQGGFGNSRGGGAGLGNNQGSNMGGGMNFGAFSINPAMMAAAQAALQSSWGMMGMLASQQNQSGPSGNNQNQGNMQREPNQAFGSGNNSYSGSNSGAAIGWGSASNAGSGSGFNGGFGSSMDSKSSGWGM
# Test: RNA Bind-n-Seq with designed 260-mer pool; 25 mM Tris-HCl, 150 mM KCl, 3 mM MgCl2, BSA (printed 500 mg/mL), 20 units/mL SUPERase IN; pH not stated; 500 nM RNA pool, 1 h, 4 C; TDP-43 5, 50, 500 nM; high values mean tight binding
# Conditions: protein: recombinant; tags: SBP (GST cleaved off with PreScission; pGEX-GST-SBP)
# How it was run: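 Binding (R) is the ratio of each oligo's mapped-read-normalized abundance in the bound fraction to its abundance in the input. To obtain it, SBP-tagged recombinant TDP-43 (5, 50 or 500 nM) on streptavidin beads was incubated with 500 nM of an in vitro-transcribed 260-nt 3′ UTR oligo pool for 1 h at 4 °C in 25 mM Tris-HCl, 150 mM KCl, 3 mM MgCl2, BSA and SUPERase IN. The RNA retained after washing was released with biotin, then reverse transcribed, amplified by PCR and sequenced.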
row,Binder,binding signal
1,B1,0.868 R (bound/input frequency ratio)
2,B2,6.82 R (bound/input frequency ratio)
3,B3,6.12 R (bound/input frequency ratio)
4,B4,6.8 R (bound/input frequency ratio)
5,B5,3.52 R (bound/input frequency ratio)
6,B6,2.86 R (bound/input frequency ratio)
7,B7,0.952 R (bound/input frequency ratio)
8,B8,0.735 R (bound/input frequency ratio)
